Inconclusive results are not listed. Activity calls are given as the source filed them. Calls come from the whole dose curve; as a rule, active = well fitted curve in the direction sought with a large enough effect; inconclusive = small, poorly fitted or top-dose-only effect, or another doubt; inactive = no such curve, though single readings can be large; an effect the other way counts as inactive or inconclusive.
Columns and labels:
[1] = target: Luciferin 4-monooxygenase (Photinus pyralis) (UniProt P08659); assay: Firefly luciferase counterscreen qHTS: Assay Interference Panel against the NCATS CANVASS Library (AID 1347363)
Luciferin 4-monooxygenase (Photinus pyralis), sequence (P08659 whole entry, looked up): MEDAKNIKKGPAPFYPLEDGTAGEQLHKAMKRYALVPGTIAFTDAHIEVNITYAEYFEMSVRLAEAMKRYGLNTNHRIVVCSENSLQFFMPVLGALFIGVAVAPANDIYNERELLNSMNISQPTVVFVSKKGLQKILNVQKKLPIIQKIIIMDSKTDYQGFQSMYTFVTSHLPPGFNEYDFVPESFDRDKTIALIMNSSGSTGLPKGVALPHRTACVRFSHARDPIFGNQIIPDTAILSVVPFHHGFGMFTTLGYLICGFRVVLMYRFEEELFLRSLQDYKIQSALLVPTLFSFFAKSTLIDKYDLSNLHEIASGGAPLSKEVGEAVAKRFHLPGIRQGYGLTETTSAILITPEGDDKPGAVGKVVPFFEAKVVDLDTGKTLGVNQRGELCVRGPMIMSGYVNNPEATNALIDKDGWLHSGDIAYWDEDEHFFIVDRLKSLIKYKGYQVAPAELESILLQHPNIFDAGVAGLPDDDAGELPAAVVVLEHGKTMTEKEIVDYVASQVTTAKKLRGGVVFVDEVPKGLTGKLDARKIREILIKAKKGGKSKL
How it was run: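 Purified P. pyralis luciferase (0.04 ug/mL, 4x reagent) added to Tris-acetate buffer with 0.013 mM D-luciferin, 0.013 mM ATP and 13.3 mM Mg-acetate; compounds preincubated 15 min, then luminescence read after 5 min, RT.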

[2] = KB-8-5-11 Cancer Cell Toxicity qHTS against the NCATS CANVASS Library (AID 1347364); note: nearly all actives have a fitted effect of over 75% in size
How it was run: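 KB-8-5-11 cells (500/well) in DMEM + 10% FBS were exposed to compounds in an 11-point qHTS series for 72 hr at 37C, 5% CO2. Viability was read by CellTiter-Glo luminescence.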

[3] = SDT Cancer Cell Toxicity qHTS against the NCATS CANVASS Library (AID 1347365);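 note: SDT canine glioma cells 500 per well in 1536 well plates; nearly all actives have a fitted effect of over 60% in size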
Source text: (§1) Natural products and their derivatives continue to be wellsprings of nascent therapeutic potential. However, many laboratories have limited resources for biological evaluation, leaving their previously isolated or synthesized compounds largely or completely untested. To address this issue, the Canvass library of natural products was assembled (https://tripod.nih.gov/canvass), in collaboration with academic and industry researchers, for quantitative high-throughput screening (qHTS) across a diverse set of cell-based and biochemical assays. […] The library was formatted into 1536-well plates and evaluated in 50 qHTS (in an 11-pnt concentration series) bioassays with broad scope of disease-relevant mechanisms. The resulting data set from 50 different assays was then systematically analyzed to identify overall trends and specific natural products with interesting biological activities. […] This assay uses ATP (luminescence) content to measure the cytotoxiciy of compounds on SDT dog glioma cancer cell line. […]
Cancer Cell Toxicity qHTS protocol: for cell lines G06, J3T, and SDT. […] Luminescence signal was acquired via the ViewLux plate reader (PerkinElmer) using a clear emission filter, 2 sec exposure, and 1x binning settings.

[4] = KB-3-1 Cancer Cell Toxicity qHTS against the NCATS CANVASS Library (AID 1347366); conditions: KB-3-1 viability, CellTiter-Glo luminescence, 72 h; at 46.1 µM (top of the series); note: nearly all actives have a fitted effect of over 75% in size
How it was run: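 Luminescence from CellTiter-Glo (10 min, room temperature) measured KB-3-1 viability after 72 hr compound exposure at 37C. Cells were seeded at 500/well and tested in an 11-point series.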

[5] = qHTS for ATAD5 Agonist screened against the NCATS CANVASS Library (AID 1347367);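 note: luciferase reporter driven by ATAD5 which rises upon DNA damage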
How it was run: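 HEK293T-ATAD5 luc reporter; 2000 cells/well; 5hr settle; cpd 11-pt qHTS; 16hr 37C 5% CO2 dark; viability by CellTiter-Fluor (AFC fluorescence); then luciferase luminescence, 30min RT.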

[6] = G06 Cancer Cell Toxicity qHTS against the NCATS CANVASS Library (AID 1347368); note: nearly all actives have a fitted effect of over 60% in size
How it was run: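 G06 dog glioma cells seeded at 500 cells/well were exposed to compounds (11-point qHTS series) for 72 hr at 37C, 5% CO2; viability read as ATP content by CellTiterGlo luminescence.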

[7] = MCF7 Cancer Cell Toxicity qHTS against the NCATS CANVASS Library (AID 1347369); conditions: MCF7 viability, ATP luminescence (CellTiter-Glo), 72 h; at 46 µM (top of the series)
How it was run: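 Cells seeded at 500/well, then compound pinned. Plates incubated 72 hr at 37C, 5% CO2. CellTiterGlo added; luminescence read.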

[8] = qHTS for ATAD5 Antagonist screened against the NCATS CANVASS Library (AID 1347370);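 note: HEK293T cells carrying an ATAD5 luciferase reporter co-treated with 10 µM 5-fluorouridine; nearly all actives have a fitted effect of over 65% in size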
Source text: as §1, with “Luminescence intensity is proportional” for “This assay uses ATP (luminescence) content”, “ATAD5 expression.” for “measure the cytotoxiciy of compounds on SDT dog glioma cancer cell line.”
ATAD5 Agonist assay protocol: 1. […] A first readout of fluorescence signal was acquired via the ViewLux (PerkinElmer) plate reader using filter sets for AFC (380-400nmEx/505Em) and 1 second exposure setting. […] 8.#A second readout of luminescence signal was acquired via the ViewLux plate reader using a clear emission filter, 10 second exposure setting.

[9] = J3T Cancer Cell Toxicity qHTS against the NCATS CANVASS Library (AID 1347371);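 note: J3T is a canine glioma cancer cell line seeded at 500 cells per well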
How it was run: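 J3T dog glioma cells (500 cells/well) were exposed to compounds in an 11-point series for 72 hr at 37C, 5% CO2. Cytotoxicity was read as ATP content by CellTiterGlo luminescence.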

[10] = target: Nuclear receptor subfamily 1 group I member 3 (Homo sapiens) (UniProt Q14994); assay: qHTS for Constitutive Androstane Receptor (CAR) Antagonist screened against the NCATS CANVASS Library (AID 1347372);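 note: cells stimulated with 50 nM CITCO agonist so inhibition reflects antagonism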
Nuclear receptor subfamily 1 group I member 3 (Homo sapiens), sequence (Q14994 whole entry, looked up): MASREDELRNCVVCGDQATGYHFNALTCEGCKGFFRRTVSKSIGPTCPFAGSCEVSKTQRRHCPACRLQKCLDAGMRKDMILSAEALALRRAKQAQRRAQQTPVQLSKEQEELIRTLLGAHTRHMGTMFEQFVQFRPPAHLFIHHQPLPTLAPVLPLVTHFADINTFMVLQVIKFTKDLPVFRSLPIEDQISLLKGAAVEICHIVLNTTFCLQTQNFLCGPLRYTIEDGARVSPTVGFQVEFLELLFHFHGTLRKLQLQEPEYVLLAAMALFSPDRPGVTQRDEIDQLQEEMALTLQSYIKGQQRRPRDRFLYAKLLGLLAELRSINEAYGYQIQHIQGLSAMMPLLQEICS
How it was run: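 HepG2 cells stably carrying hCAR and CYP2B6-2.2kb luciferase reporter, 2500 cells/well, compound with 50 nM CITCO agonist for 24hr at 37C. ONE-Glo luminescence measured CAR activity; CellTiter-Fluor read viability.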

Measured: outcome

CN(C)CCc1c[nH]c2ccccc12
inactive: [1] | [2] | [3] | [4] | [5] | [6] | [7] | [8] | [9] | [10]

Source: PubChem BioAssay (NCATS)
